# From PubChem BioAssay
# The entries come from a sample that favours hits as a whole.
# p53ts 32C kill: p53ts cell cytotoxicity, permissive temperature. H1299-p53A138V at 32C, ATP luminescence viability, 24 h. AID 924. Potency, µM (top dose mostly 46.1 µM), for the others: at the highest dose activity change, negative = cytotoxicity, most hits filed as cytotoxic. actives 0.93% (n = 130,000);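 note: potency is the fitted concentration of half-maximal effect; 0% = DMSO and -100% = full killing by reference compound; nearly all actives have a fitted effect of over 55% in size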
#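 Cells: H1299 p53ts (A138V), 600/well, pre-incubated 16–30 h at 37C. Cpd up to 46 uM, 24 h, 32C. Readout: ATPlite luminescence, 20 min RT. Normalization: DMSO vs tamoxifen 100 uM. AC50 by Hill equation.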
# IMPase inh: membrane-permeable compound that blocks inositol monophosphatase. P97697. CHO-M1 cells, IP1 accumulation, HTRF TR-FRET ratio. inhibition (IP1 accumulation), % at 46.1 µM. 120,000 tested, under 10 active. AID 901; active = well fitted curve in the direction sought with a large enough effect in the signal ratio, not every such curve was filed as active; inconclusive = small, poorly fitted or top-dose-only effect, or a change in a side signal; inactive = no such curve, though single readings can be large or run the other way; the % refers to the signal ratio;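 note: cells stimulated with carbachol in lithium chloride buffer; plate controls were DMSO basal wells for no effect and reference inhibitor wells for full effect; higher means more IMPase inhibition seen as more IP1 and lower FRET ratio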
# Target sequence (P97697 whole entry, looked up): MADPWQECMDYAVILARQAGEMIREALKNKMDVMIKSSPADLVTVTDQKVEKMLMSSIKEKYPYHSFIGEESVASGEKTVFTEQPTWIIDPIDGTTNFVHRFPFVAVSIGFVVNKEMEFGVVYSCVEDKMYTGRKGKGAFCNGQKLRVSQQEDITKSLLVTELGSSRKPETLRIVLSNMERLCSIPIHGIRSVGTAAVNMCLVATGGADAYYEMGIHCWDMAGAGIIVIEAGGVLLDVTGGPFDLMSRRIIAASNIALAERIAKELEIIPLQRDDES
#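 The IP-One HTRF competitive assay in carbachol-stimulated CHO-M1 cells quantifies cellular IP1. Compounds spanned up to 46 uM final, and activity is expressed as AC50 from concentration-response fits of the ratio and donor data.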
# IkB sig inh: IkB pathway inhibition in ABC-DLBCL cells; ABC-DLBCL IkBa-CBG/CBR dual luciferase ratio, 4 h; response scale: scaled: untreated 0%, proteasome inhibitor 100%; Potency, µM (series often up to 57.1 µM), for inactives: at the highest dose IkBa stabilization activation; actives 0.04% (n = 110,000); AID 445; active = well fitted curve in the direction sought with a large enough effect in the signal ratio, not every such curve was filed as active; inconclusive = small, poorly fitted or top-dose-only effect, or a change in a side signal; the % refers to the signal ratio;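 note: potency is the fitted concentration of half-maximal effect; the direction sought is a rising ratio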
#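 In this assay, an IκBα–CBG68 fusion accumulates when IKK-driven degradation is blocked; native CBR normalizes for cell number. OCI-Ly3 cells were treated 4 h with compound and doxycycline, then green and red light read after Chroma-Glo addition.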
# FLuc inh: inhibitors of firefly luciferase. purified firefly luciferase, luminescence, 8 min. Potency, µM (titrated, usually from 57.1 µM), for inactives: at the highest dose activity change, negative = inhibition, most hits filed as inhibitors. actives 2.2% (n = 72,000). AID 411. P08659; note: potency is the fitted concentration of half-maximal effect; % is set by controls: 0 for no effect and ±100 for the full control effect; nearly all actives have a fitted effect of over 40% in size
# Target sequence (P08659 whole entry, looked up): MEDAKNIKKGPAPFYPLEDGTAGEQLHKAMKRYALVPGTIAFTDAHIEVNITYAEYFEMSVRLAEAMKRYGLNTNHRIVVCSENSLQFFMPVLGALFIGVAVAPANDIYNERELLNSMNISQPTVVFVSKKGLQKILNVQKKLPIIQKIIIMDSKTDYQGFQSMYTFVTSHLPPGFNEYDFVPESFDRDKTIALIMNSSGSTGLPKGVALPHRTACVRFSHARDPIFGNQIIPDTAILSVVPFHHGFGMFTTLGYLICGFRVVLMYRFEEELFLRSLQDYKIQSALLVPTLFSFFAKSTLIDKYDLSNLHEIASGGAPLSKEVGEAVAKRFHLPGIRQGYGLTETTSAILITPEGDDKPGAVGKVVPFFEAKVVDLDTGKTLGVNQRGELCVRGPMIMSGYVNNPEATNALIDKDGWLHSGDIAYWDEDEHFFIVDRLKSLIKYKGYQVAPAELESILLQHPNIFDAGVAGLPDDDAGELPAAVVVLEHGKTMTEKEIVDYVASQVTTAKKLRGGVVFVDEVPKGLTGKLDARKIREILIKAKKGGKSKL
#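 Here, luciferase activity is measured as luminescence following an 8 min room-temperature reaction at 10 uM ATP, pH 7.2. Every library sample is titrated.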
# Peg3 imprint: genomic imprint erasure induction; mouse ES Peg3-LacZ reporter, beta-gal luminescence, 40 h; Potency, µM (highest dose often 60.7 µM), without a hit: at the top dose activity change, positive = activation, hits mostly activators; actives 0.02% (n = 110,000); AID 1948; note: potency is the fitted concentration of half-maximal effect
#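 Each well holds 300 Peg3LacZ-Neo (maternal) female ES cells incubated 40 h at 37C, 5% CO2. LacZ is measured by BetaGlo luminescence, with AC50 and maximum efficacy derived from dose-response curves.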
# p53ts 39C kill: cytotoxicity in p53ts cells at nonpermissive temperature; Potency, µM (highest dose often 46.1 µM), for the others: at the top dose activity change, negative = cell killing, usual class: cytotoxic; AID 902; actives 1.5% (n = 130,000); H1299-p53A138V viability at 39C, ATP luminescence, 24 h; note: potency is the fitted concentration of half-maximal effect; % is set by controls: 0 for no effect and ±100 for the full control effect; nearly all actives have a fitted effect of over 55% in size
# * marks the source's active call; other numbers are inactive results; ? = inconclusive; / = no result shown; ! = not confirmed by another sample; [ ] = dose if it differs, or a comment. Unless noted, calls come from the whole dose curve; as a rule, active = well fitted curve in the direction sought with a large enough effect; inconclusive = small, poorly fitted or top-dose-only effect, or another doubt; inactive = no such curve, though single readings can be large; an effect the other way counts as inactive or inconclusive.
SMILES,p53ts 32C kill,IMPase inh,IkB sig inh,FLuc inh,Peg3 imprint,p53ts 39C kill
C=CCN1C[C@@H](C)N([C@H](c2ccc(C(=O)N(CC)CC)cc2)c2cccc(OC)c2)C[C@H]1C,-5.2%,13.3,-7.1%,-2.7%,/,14.9%
Fc1ccc(C(OCCN2CCN(CCCc3ccccc3)CC2)c2ccc(F)cc2)cc1,?,10.7,?,1.6%,-32.4%,31.6µM*!
C=C[C@@H]1CN2CC[C@@H]1C[C@H]2[C@H](O)c1ccnc2ccccc12,/,/,0.6%[11.4 µM],1.6%[11.4 µM],/,/
COc1ccc(-c2cc(=O)c3cc(OCC(=O)OC(C)C)ccc3o2)cc1,3.16µM*,-3.9,?,/,-19.4%[10.9 µM],3.16µM*
Nc1nc2c(ncn2[C@@H]2O[C@H](CO)[C@@H](O)[C@@H]2O)c(=[SH+])[nH]1.O=[N+]([O-])c1ccc(O)[c]([Hg])c1,/,/,/,/,7.6%[10.9 µM],/
Nc1ccccc1O.O.O=C(O)[C@H]1[O][Sb][O][C@H]1C(=O)O,7.4%[9.22 µM],/,?,2.1%[11.4 µM],0.316µM*,?
CSC([N-]/N=C/c1cccc(C)n1)=[S]=[Cu].CS[C@H]([S-])[N-]/N=C/c1cccc(C)n1,2µM*,/,?,-3.4%[11.4 µM],/,?
CCCCC/C=C\C/C=C\C/C=C\C/C=C\CCCC(=O)NC1CC1,/,/,/,/,10.1%,/
Cc1oc(-c2ccc(Cl)cc2)nc1CN1CCC(C(=O)NCCCN2CCN(c3cccc(Cl)c3)CC2)CC1,?,/,?,/,-13.9%[10.9 µM],?
CN1CCc2cc3c(cc2[C@@H]1[C@H]1OC(=O)c2c1ccc1c2OCO1)OCO3,/,/,-0.2%[11.4 µM],-1.6%[11.4 µM],/,/
COC1=C(C)C(=O)c2c(c(COC(N)=O)c3n2C[C@@H]2[C@@H]3N2C)C1=O (stereo partly specified),?,/,3.16µM*,1.3%[11.4 µM],-38.7%[10.9 µM],?
CN(C)C(=S)SSC(=S)N(C)C,-21.3%[1.84 µM],/,6.31µM*,/,-83.8%,89.7%
O=C1C=CC(=O)c2c1ccc1c2ccc2ccccc21,10µM*,-0.6[20.6 µM],?,4.2%[25.5 µM],-37.8%[16.8 µM],10.9%[20.6 µM]
CC1=C(O)C(=O)[C@H]2O[C@@H]2C1=O,15.8µM*,?,?,-0.4%,-28.0%,?
O=c1cccc2n1C[C@H]1C[C@@H]2CN(CCO)C1,/,/,-0.1%[11.4 µM],1.5%[11.4 µM],/,/
c1ccc(CCCN2CCN(CCOC(c3ccccc3)c3ccccc3)CC2)cc1,?,15.7,?,1.5%,-25.2%,31.6µM*
COC1=C[C@H]2[C@@H]3Cc4ccc(OC)c(O)c4[C@@]2(CCN3C)CC1=O,/,/,0.6%[11.4 µM],4.1%[11.4 µM],/,/
c1ccc2c(c1)[nH]c1cnccc12,6.6%,/,/,-2.0%[25.5 µM],11.1%,21.6%
O=C(CSc1oc(-c2ccccc2)nc1S(=O)(=O)c1ccc(Cl)cc1)Nc1ccc(F)cc1,?,/,?,/,4.7%[10.9 µM],12.6µM*
C=CCCN1C[C@@H]2C[C@H](C1)c1cccc(=O)n1C2,/,/,2.2%[11.4 µM],0.9%[11.4 µM],/,/
Cc1ccc2oc(-c3ccccc3)cc(=O)c2c1,?,6.0,/,/,-53.9%,?
Cc1c2ccncc2c(C)c2c1[nH]c1ccccc12,12.6µM*,-2.1,?,-0.3%[25.5 µM],-31.4%,12.6µM*
C=CCN1CCc2cccc3c2[C@@H]1Cc1ccc(O)c(O)c1-3,?,-0.6,24.7%,-16.4%,/,?
CNc1ccc2oc(C[C@@H]3O[C@@]4(CC[C@H]3C)O[C@@H]([C@@H](C)C(=O)c3ccc[nH]3)[C@@H](C)C[C@H]4C)nc2c1C(=O)O,/,/,?,-1.5%,/,/
O=c1ccc2cc(O[C@@H]3O[C@@H](CO)[C@@H](O)[C@@H](O)[C@H]3O)c(O)cc2o1,/,/,2.4%[11.4 µM],0.1%[11.4 µM],/,/
SMILES,p53ts 32C kill,IMPase inh,IkB sig inh,FLuc inh,Peg3 imprint,p53ts 39C kill
CC(C)(O)[C@H]1[C@H]2OC(=O)[C@@H]1[C@]1(O)C[C@H]3O[C@]34C(=O)O[C@H]2[C@]14C (tested in a mixture with another compound),20.4%,-1.1,-1.2%,0.3%,/,12.9%
COc1ccc(C[C@@H]2NC[C@H](O)[C@H]2OC(C)=O)cc1,/,/,?,0.7%[11.4 µM],/,/
CC[C@H](CO)NC(=O)[C@@H]1C=C2c3cccc4c3c(cn4C)C[C@@H]2N(C)C1,23.7%,-0.3,-3.0%,-1.8%,/,14.5%
CCCCCCCC/C=C\CCCCCCCC(N)=O,-9.1%,-2.3,0.0%,0.3%,-13.3%,31.6µM*
CCOc1ccc(NC(=O)CSc2oc(-c3ccccc3)nc2S(=O)(=O)c2ccc(Cl)cc2)cc1,?,/,-3.4%,/,-34.4%[10.9 µM],2µM*
CO[C@@H]1CC=C2CCN3CCC4=C(CC(=O)OC4)[C@]23C1,10.7%,-1.0,0.6%,0.3%,/,22.2%
Cc1cc2c(C(C)C)c(O)c(O)c(C=O)c2c(O)c1-c1c(C)cc2c(C(C)C)c(O)c(O)c(C=O)c2c1O,20µM*!,-2.1,?,-6.1%,-22.4%,20µM*
Cc1ccc(Cl)cc1N1CCN(C(=O)C2CCN(Cc3nc(-c4ccc(Cl)cc4)oc3C)CC2)CC1,4.3%,/,?,/,-14.8%[10.9 µM],12.6µM*
O=C(O)[C@@H](O)[C@@H](O)[C@@H]1[O][Sb][O][C@@H]1CO,6.1%[9.22 µM],/,14.8%[11.4 µM],4.0%[11.4 µM],/,6.5%[9.22 µM]
Cc1cc(N2CCOCC2)nc2ccc(NC(=O)CCC(=O)N3CCC4(CC3)OCCO4)cc12,-29.3%,-3.3,-1.4%,12.6µM*,24.7%,-27.0%
N[C@H](Cn1cc(I)c(=O)[nH]c1=O)C(=O)O,/,/,2.5%,0.6%,/,/
C=CCn1c(O)c(C(C)=NCc2cc(OC)cc(OC)c2)c(=O)[nH]c1=O,10µM*,-12.1,4.0%,2.6%,-12.4%,?
CC(C)(C)c1cc(C=C(C#N)C#N)cc(C(C)(C)C)c1O,10µM*,21.3,?,0.1%,-30.3%,-23.2%
Ic1ccccc1CNC1C2CCN(CC2)C1C(c1ccccc1)c1ccccc1 (stereo unspecified),/,/,/,/,7.3%,/
C[C@@H](Cc1ccccc1)NCCC(c1ccccc1)c1ccccc1,0.0%[20.6 µM],5.3[20.6 µM],-0.8%[25.6 µM],11.8%[25.5 µM],5.7%[16.8 µM],12.6µM*
Ic1ccccc1CN[C@@H]1C2CCN(CC2)[C@H]1C(c1ccccc1)c1ccccc1,?,9.5,-14.3%,1.2%,/,20µM*
CN(C)C(=S)SC(=S)N(C)C,/,/,/,/,-30.8%,/
O=C1C[C@H]2OCCC=C3CN4CC[C@@]56c7ccccc7N1[C@@H]5[C@H]2[C@H]3C[C@@H]46,/,/,0.1%[11.4 µM],1.7%[11.4 µM],/,/
COc1ccc(OCC(=O)N2CCN(Cc3cc(=O)n4nc(-c5ccc(OC)cc5)sc4n3)CC2)cc1,-7.1%,/,0.6%,/,7.3%[10.9 µM],8.4%
CN1CCN(C(=O)COc2ccc(-c3nc4ccccc4s3)cc2)CC1,1µM*,-0.1,-6.1%,0.794µM*,-20.4%,0.794µM*
O=C(O)C1=CCCN(CCOC(c2ccc(C(F)(F)F)cc2)c2ccc(C(F)(F)F)cc2)C1,12.5%,-1.6,1.0%,-5.9%,-10.2%,-19.1%
